From PubChem
A selection: hits, their analogues and other compounds. The true share with any hit is near 9.2%.
ELG1 genotox – induces genotoxicity in HEK293T cells with luciferase-tagged ELG1. HEK293T ELG1-luciferase reporter, luminescence, 16 h. Potency, µM (titrated, usually from 46 µM), inactives show at the highest dose activity change, positive = activation, hits mostly activators. 1.3% of 330,000 active. AID 504466; further: % of control where 0% means no effect; nearly all actives have a fitted effect of over 60% in size
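ELG1-luciferase HEK293T cells, 2,000/well; compound pinned in; 16 hr, 37 °C, 5% CO2; ONE-Glo, 30 min RT; luminescence on CCD imager.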
FLuc counter – firefly luciferase modulation, counter-screen for miR-21 project; Potency, µM (series often up to 57.5 µM), without a hit: top-dose activity change, negative = inhibition, most hits filed as inhibitors; purified FLuc, Km substrates, luminescence inhibition; AID 588342; P08659; 6.9% of 360,000 active;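 further: plate controls were vehicle for no effect and reference inhibitor for full effect; nearly all actives have a fitted effect of over 55% in size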
Target sequence (P08659 whole entry, looked up): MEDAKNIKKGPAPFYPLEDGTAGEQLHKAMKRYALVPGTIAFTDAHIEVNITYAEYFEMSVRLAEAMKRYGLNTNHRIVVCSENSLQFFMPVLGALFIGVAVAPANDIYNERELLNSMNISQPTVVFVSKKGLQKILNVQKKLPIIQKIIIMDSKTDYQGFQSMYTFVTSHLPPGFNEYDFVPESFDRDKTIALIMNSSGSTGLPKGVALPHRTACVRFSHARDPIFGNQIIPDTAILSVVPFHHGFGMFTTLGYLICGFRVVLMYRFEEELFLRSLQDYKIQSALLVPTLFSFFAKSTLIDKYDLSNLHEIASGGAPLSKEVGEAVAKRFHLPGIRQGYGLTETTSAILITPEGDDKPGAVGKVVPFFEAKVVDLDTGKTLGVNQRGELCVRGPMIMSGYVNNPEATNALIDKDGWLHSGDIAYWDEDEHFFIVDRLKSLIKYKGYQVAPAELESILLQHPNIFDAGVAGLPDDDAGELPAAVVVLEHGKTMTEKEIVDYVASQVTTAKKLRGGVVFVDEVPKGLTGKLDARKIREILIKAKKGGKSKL
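Purified P. pyralis luciferase, 10 nM final, with Km-level 10 uM D-luciferin and 10 uM ATP in 50 mM Tris acetate pH 7.5, 10 mM Mg acetate, 0.01% Tween-20, 0.05% BSA; 6-point qHTS titration about 60 µM downward; luminescence read.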
NPC1 prom act – NPC1 promoter activation; Huh7 NPC1 promoter luciferase reporter, 24 h; Potency, µM (top dose mostly 9.22 µM), inactives show at the highest dose activation, usual class: activators; 2.4% of 320,000 active; AID 485313; further: % of control where 0% means no effect; nearly all actives have a fitted effect of over 60% in size
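Readout is luciferase luminescence, reflecting NPC1 promoter activation in stably transfected Huh7 cells after 24 h compound exposure at 37 °C in reduced-serum medium with 10% FBS.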
ELG1 repair inh – ELG1-dependent DNA repair inhibition; HEK293T ELG1-luciferase reporter, luminescence, 16 h; DNA damage induced by 5-fluorouridine; Potency, µM (highest dose often 46.1 µM), without a hit: at the top dose activity change, negative = inhibition, hits mostly inhibitors; 2.3% of 330,000 active; AID 504467; further: on the % scale 0 is the no-effect control and ±100 the full control effect; nearly all actives have a fitted effect of over 55% in size
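In this reporter screen, reduction of luminescence relative to DMSO vehicle indicated activity. Compounds and 5-fluorouridine were added together to 2,000 cells per well, incubated for 16 hr at 37 °C, then developed with ONE-Glo.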
SMN2 splice up – enhancers of SMN2 splice variant expression | HEK293 SMN2-luciferase splicing reporter, luminescence, 30-36 h | Potency, µM (titrated, usually from 46.1 µM), inactives show at the highest dose activity change, positive = activation, usual class: activators | 2.8% of 210,000 active | AID 1458; further: % of control where 0% means no effect; nearly all actives have a fitted effect of over 55% in size
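HEK293 cells carry an SMN2 minigene-luciferase reporter in which exon 7 inclusion puts luciferase in frame. Cells were seeded at 2000 cells/well, attached for 10-12 hours, then exposed to compounds for 30-36 hours at 37C before ONE-Glo luminescence.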
Rab9 prom act – activates the Rab9 promoter; Potency, µM (highest dose often 9.22 µM), for the others: at the highest dose activation, negative = inhibition, usual class: activators; 2.8% of 320,000 active; Huh7 Rab9 promoter-luciferase reporter, luminescence, 24 h; AID 485297; further: % of control where 0% means no effect; nearly all actives have a fitted effect of over 60% in size
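Cells were plated at 1500 per well in reduced-serum medium with 10% FBS and left 2 h. Compound in DMSO was then added for 24 h at 37 °C. Reporter signal was read by luminescence after 10 min with luciferase detection reagent.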
* = called active by the depositor; ? = inconclusive; nt = no result shown; [ ] = dose if it differs, or a comment. The call rests on the fitted dose curve; in most records, active means well fitted curve in the direction sought with a large enough effect; inconclusive means small, poorly fitted or top-dose-only effect, or another doubt; inactive means no such curve, though single readings can be large; an effect the other way counts as inactive or inconclusive. Potency means the concentration at half of the fitted maximal effect.

SMILES	ELG1 genotox	FLuc counter	NPC1 prom act	ELG1 repair inh	SMN2 splice up	Rab9 prom act
CC1(C)Cc2c(c(N3CCOCC3)nc3sc(-c4ccc(C(=O)O)o4)c(N)c23)CO1	-6.0%	-1.5%	1.2%	2.59µM*	8.1%	-7.4%
CCOC(=O)c1sc(NC(=O)CSc2ncccn2)nc1C	-1.8%	-11.2%	-2.2%	0.4%	nt	2.7%
CC(C)Cn1c(-c2cccc(Br)c2)nc2ccccc21	nt	-17.2%	nt	nt	-11.5%	nt
CS(=O)(=O)c1ccc2nc(NC(=O)C3CCCO3)sc2c1 (stereo unspecified)	2.7%	-2.1%	-1.3%	17.1%	nt	0.9%
CCOc1ccccc1N(C(=O)CNC(=O)c1ccco1)C(C(=O)NC1CCCC1)c1ccncc1 (stereo unspecified)	0.0%	-0.7%	3.7%	5.6%	nt	-4.7%
CC1CCC(NC(=O)c2ccc3c(c2)OCO3)CC1 (stereo unspecified)	0.461µM*	2.69µM*	0.316µM*	?	nt	0.447µM*
Fc1ccc(CSc2ccc(-c3ccco3)nn2)cc1	?	4.78µM*	3.16µM*	?	22.4µM*	3.16µM*
O=C(CNC(=O)c1cccs1)OCC(=O)c1ccc([N+](=O)[O-])cc1	-2.9%	-0.2%	6.5%	-15.0%	nt	-4.6%
Cc1ccc(-c2nnc(N)o2)cc1	8.9%	?	-0.2%	?	14.6%	-1.4%
O=C(NCCCn1ccnc1)c1cn(-c2ccccc2)nc1-c1ccccc1	nt	12µM*	nt	nt	5.8%	nt
Oc1ccccc1C1NN=C(c2ccccc2)S1 (stereo unspecified)	?	0.477µM*	?	?	nt	?
Cc1ccnc(NC(=O)/C=C/c2cccs2)c1	?	3.01µM*	0.631µM*	?	3.98µM*	0.631µM*
O=C(CN1CCN(CC(=O)Nc2cccc(F)c2)CC1)Nc1ccc(-c2ccccc2)cc1	-4.2%	-0.7%	-2.3%	1.9%	nt	-0.3%
O=C(NNc1c(F)c(F)cc(F)c1F)c1ccc(Cl)nc1	0.4%	-1.8%	-0.6%	10.0%	nt	-3.7%
COc1ccc(Nc2ncc(C(=O)N3CCN(Cc4ccccc4)CC3)c3ccccc23)cc1	-9.3%	19µM*	0.6%	16.4µM*	-40.9%	-7.9%
CCn1ccc(C(=O)Nc2ncc(C)s2)n1	0.4%	?	0.794µM*	?	nt	0.794µM*
O=C(N/N=C/c1ccc(O)c(O)c1O)/C(=C/c1ccc([N+](=O)[O-])cc1)NC(=O)c1ccccc1	1.7%	10.7µM*	-2.8%	?	1.3%	-9.2%
COc1ccc(-c2cc(C(F)(F)F)n3nc(C(=O)Nc4c(C)n(C)n(-c5ccccc5)c4=O)cc3n2)cc1	6.2%	3.8%	-11.8%	-15.0%	-7.8%	2.1%
CCOC(=O)c1sc(NC(=O)c2ccco2)nc1-c1ccccc1	-9.6%	-0.3%	0.3%	-3.9%	1.4%	-6.4%
CN(C)c1ccc(N2C(=NC(=O)C3CCCO3)SC3CS(=O)(=O)CC32)cc1 (stereo unspecified)	2.9%	-2.9%	5.2%	?	nt	5.0%
COc1ccc(OCCNC(=O)c2ccccc2OCC(=O)N2CCCCC2)cc1	-8.3%	-13.1%	0.9%	23.1µM*	-24.7%	1.0%
O=C(Nc1nc2ccc(F)cc2s1)C1=COCCO1	?	0.426µM*	0.708µM*	?	nt	0.282µM*
Cn1cnc2c(N/N=C/c3cccs3)ncnc21	?	8.49µM*	3.55µM*	?	nt	1.78µM*
CCN(CCO)c1ccc(N=Nc2cc(C)[nH]n2)cc1	?	0.269µM*	?	?	nt	?
CC(=O)Nc1nc2cc(N)ccc2s1	5.7%	-0.1%	11.0%	11.4%	nt	15.2%
SMILES	ELG1 genotox	FLuc counter	NPC1 prom act	ELG1 repair inh	SMN2 splice up	Rab9 prom act
Cc1ccc(NC(=O)c2ccc(OCC3CCCO3)cc2)nc1 (stereo unspecified)	?	4.78µM*	1.78µM*	?	nt	1µM*
Cc1ccc2sc(NC(=O)C3CC3)nc2c1C	?	16.9µM*	?	?	nt	?
O=C(CCNc1cccc(Cl)c1)c1cccs1	7.7%	?	15.9%	?	-5.2%	25.6%
C[C@@H](NC(=O)Cn1ccc(NC(=O)OCc2ccccc2)nc1=O)c1cccc2ccccc12	-4.2%	-1.1%	-1.7%	-5.1%	nt	-1.3%
CCc1ccccc1N1CC(c2nc3ccccc3n2CCCCOc2ccccc2OC)CC1=O (stereo unspecified)	nt	-17.1%	nt	nt	-73.1%	nt
CCOC(=O)C1CCN(S(=O)(=O)c2ccc3c(c2)CC(C)N3C(=O)C2CC2)CC1 (stereo unspecified)	-6.6%[9.26 µM]	-1.4%	-9.5%	-5.9%	nt	-8.5%
Cc1ccc2nc(-c3ccc(N)cc3)sc2c1	?	0.107µM*	0.316µM*	?	nt	0.224µM*
Cc1ccc(SC[C@H](CC(C)C)N2CCN(C)CCC2=O)cc1	?	15.1µM*	?	?	nt	3.55µM*
Cc1nc2ccccc2c2oc(C(=O)NCc3ccccn3)cc12	-22.1%	1.8%	-1.1%	18.4µM*	-37.5%	-4.0%
Cc1c(Br)cnn1C(C)C(=O)N1CCN(c2ccccc2F)CC1 (stereo unspecified)	-2.9%	nt	0.1%	-6.5%	nt	-0.7%
COCCn1c(SCC(=O)Nc2cccnc2Cl)nc2ccccc2c1=O	-0.1%	1.7%	-5.3%	10.8%	nt	-1.1%
Nc1ccc(Cc2ccc(N)c(O)c2)cc1O	-13.0%	19µM*	-0.1%	9.2µM*	4.7%	?
O=C(COc1ccccc1)NCCSc1ccccc1	20.6µM*	26.9µM*	?	?	20.5%	12.2%
O=C(Nc1nnc(CC2=CCCCC2)s1)c1cccs1	14.6µM*	?	?	?	14.1µM*	?
O=C(c1ccc(N2CCOCC2)c([N+](=O)[O-])c1)N1CCCC(C(F)(F)F)C1 (stereo unspecified)	-0.2%	-1.3%	-0.5%	4.8%	nt	-7.0%
CCc1ccc(NC(=O)Cn2c(=O)ccc3cc(S(=O)(=O)N4CCCC4)ccc32)cc1	nt	1.1%	nt	nt	nt	nt
COc1ccc(C(C[N+](=O)[O-])C2(c3ccc(OC)c(OC)c3)C(=O)c3ccccc3C2=O)cc1 (stereo unspecified)	-13.4%	6.01µM*	28.4%	?	25.1µM*	?
COc1cc2c(cc1NC(=O)CSc1ccc(C)cc1)oc1ccccc12	-6.0%	0.9%	-2.1%	?	-21.1%	-2.2%
CN(C)c1ccc2c(c1)OC(N)=C(C#N)C2c1cccc(F)c1 (stereo unspecified)	?	-7.7%	-7.3%	-9.0%	-23.6%	-26.5%
O=C(CSc1nnc(NC2CCCCC2)s1)Nc1ccc(N2CCOCC2)cc1	10.2%	13.5µM*	17.4%	?	-12.5%	14.1%
